High-throughput results as filed in PubChem.
This is a sample that favours compounds with a hit; in the whole collection about 12% have one here.
Shiga toxin inh: Shiga toxin inhibition; Vero cells, Shiga toxin protein synthesis inhibition reporter; inhibition, % at 38.7 µM; 290,000 compounds, 9.2% hits; in the data active means inhibition mostly above about 28%, no sharp cut-off; inactive means mostly below about 43%
CHX counter: affects cycloheximide protein synthesis inhibition readout, counter-screen; 300,000 compounds, 12% hits; cell reporter, cycloheximide protein synthesis inhibition counterscreen; max response, %; AID 2314; in the data active means max response mostly above about 13%, no sharp cut-off; inactive means mostly below about 14%; further: read at 38.3 µM for the half of the compounds with a filed dose
NS1 inh: inhibitors of influenza NS1 protein function; Potency, µM (titrated, usually from 46.1 µM); 270,000 compounds, 0.4% hits; AID 2326; further: actives are rising curves; nearly all actives have a fitted effect of over 50% in size
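Growth recovery, yeast-based: influenza A NS1 expressed in S. cerevisiae causes slow growth, and suppressors are detected by OD600. The parent strain without NS1 is used as positive control.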
SARS PLP yeast: SARS-CoV PLP inhibition in yeast; S. cerevisiae expressing SARS-CoV PLpro, growth rescue; Potency, µM (doses to about 32.9 µM), most hits filed as activators; 330,000 compounds, 0.19% hits; further: nearly all actives have a fitted effect of over 55% in size
Hits are given with their value; [ ] = dose if it differs, or a comment. Unless noted, the call rests on the fitted dose curve.

CSc1ccccc1NC(=O)c1ccc(N2CC3CC(C2)c2cccc(=O)n2C3)c(NC(=O)c2cccnc2)c1 (configuration not stated) was read as Shiga toxin inh inactive, CHX counter inactive, NS1 inh inactive and SARS PLP yeast inactive.
For COc1ccc(-c2nnnn2C(C)C)cc1 the results were Shiga toxin inh inactive, CHX counter inactive, NS1 inh inactive and SARS PLP yeast inactive.
For Cc1ccc(NC(=S)NNC(=O)c2nn(C)c(C)c2Cl)cc1 the results were Shiga toxin inh 93, CHX counter 36, NS1 inh inactive and SARS PLP yeast inactive.
Screening Cn1c(C(=O)N2CCCCCC2)cc2c(=O)n(C)c3ccccc3c21 returned Shiga toxin inh inactive, CHX counter 20, NS1 inh inactive and SARS PLP yeast inactive.
For Cn1nc(C(F)(F)F)c(C(=O)Nc2ccc(F)cc2F)c1Sc1ccc(C(F)(F)F)cc1 the results were Shiga toxin inh inactive, CHX counter inactive, NS1 inh inactive and SARS PLP yeast inactive.
`CC(=O)Nc1ccc(Nc2ncnc3c2cnn3-c2ccccc2)cc1` gave Shiga toxin inh 50.2, CHX counter 41.1, NS1 inh inactive and SARS PLP yeast inactive.
`O=C(NCCc1cccc(Cl)c1)c1cccs1` gave Shiga toxin inh 100.8, CHX counter 66.9, NS1 inh inactive and SARS PLP yeast inactive.
`COc1cc(NC(=O)c2cccc(S(=O)(=O)N3CCCCC3)c2)cc(OC)c1OC` gave SARS PLP yeast inactive.
For COc1ccc(Cl)c2c1[nH]c1nc(SCc3ccccn3)nnc12 the results were Shiga toxin inh 89, CHX counter 41 and SARS PLP yeast inactive.
CCCCC1(c2ccc(F)cc2)NC(=O)N(CC(=O)N2CCN(C(=O)c3ccco3)CC2)C1=O (configuration not stated) was read as Shiga toxin inh inactive, CHX counter inactive, NS1 inh inactive and SARS PLP yeast inactive.
`O=C(Nc1ccccc1)Nc1ccc2ncoc2c1` gave Shiga toxin inh 64, CHX counter 42, NS1 inh inactive and SARS PLP yeast inactive.
CN(C(=O)CSC1=NC2C(N=N1)c1cc(Br)ccc1N2C)C1CCCCC1 (configuration not stated) was read as Shiga toxin inh inactive, CHX counter inactive, NS1 inh inactive and SARS PLP yeast inactive.
COc1ccc(-c2noc(CN3CCCC(OCc4ccccn4)C3)n2)cc1 (configuration not stated) was read as Shiga toxin inh inactive, CHX counter inactive, NS1 inh inactive and SARS PLP yeast inactive.
`Clc1cccc(Cl)c1CSc1nnc(-c2sccc2-n2cccc2)o1` gave Shiga toxin inh 95, CHX counter 20, NS1 inh inactive and SARS PLP yeast inactive.
O=c1oc2ccccc2cc1-c1ccccc1 was read as Shiga toxin inh inactive, CHX counter 30, NS1 inh inactive and SARS PLP yeast inactive.
Screening CC(OC(=O)c1ccc(Cl)nc1)C(=O)NC(C)(C)C (configuration not stated) returned Shiga toxin inh inactive, CHX counter inactive and SARS PLP yeast inactive.
`COc1ccccc1CNC(=O)C(=O)c1cn(CC(=O)N2CCOCC2)c2ccccc12` gave Shiga toxin inh inactive, CHX counter inactive, NS1 inh inactive and SARS PLP yeast inactive.
Screening Oc1[nH]c2ccccc2c1N=NC(=S)NCC1CCCO1 (configuration not stated) returned Shiga toxin inh inactive, CHX counter 17.0, NS1 inh inactive and SARS PLP yeast inactive.
Cc1sc(NC(=O)C2CCCO2)c(C(N)=O)c1C (configuration not stated) was read as Shiga toxin inh inactive, CHX counter inactive, NS1 inh inactive and SARS PLP yeast inactive.
`O=C1OC2(CCCCC2)CC2=C1C1O[C@](c3ccsc3)(Cc3c1ccc1ccccc31)O2` gave Shiga toxin inh inactive, CHX counter inactive, NS1 inh inactive and SARS PLP yeast inactive[6.58 µM].
Screening O=[N+]([O-])c1ccc(-c2csc(N3CCc4ccccc4C3)n2)cc1 returned Shiga toxin inh inactive, CHX counter inactive, NS1 inh inactive and SARS PLP yeast inactive.
For CC1CCN(c2ccc(C(=O)NCCc3ccccc3)cn2)CC1 the results were Shiga toxin inh 99, CHX counter 27, NS1 inh inactive and SARS PLP yeast inactive.
For CCOC(=O)C/C(C)=N/NC(=O)c1cccs1 the results were Shiga toxin inh 71, CHX counter 22, NS1 inh inactive and SARS PLP yeast inactive.
